Rows were chosen to be rich in hits. Some 1.4% of all compounds tested hit in one or more screens of this group.
C2C12 statin: suppression of simvastatin myotoxicity; rescue of ATP level, % at 7.49 µM; 330,000 compounds, 0.78% hits; C2C12 myotubes + simvastatin, ATP luminescence, 48 h; scaled: DMSO 0, geranylgeraniol control 100;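 active means mean ATP rescue above about 67%, or every replicate alone reaching that limit, limit read from the data, passing the limit was not always enough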;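 further: myotubes were challenged with 10 µM simvastatin during compound exposure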
CFTR F508del cor: CFTR F508del correction in bronchial cells | CFBE cells, YFP halide quenching; stimulated with forskolin plus potentiator P3; % fluorescence drop versus neutral controls | activity (quench increase), % at 7.58 µM | 350,000 compounds, 0.36% hits | AID 720511;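 active means mean added fluorescence quench of at least 8% versus neutral control, with both replicates also reaching 8%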;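 further: cells transiently co-express mutant CFTR-F508del with the halide-sensitive YFP; corrector assay measuring rescue of mutant channel to the surface after 24 h compound exposure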
PglD inh: inhibitors of Campylobacter jejuni PglD acetyltransferase. inhibition, % at 12.5 µM. purified PglD enzyme, DTNB colorimetric CoA detection. 360,000 compounds, 0.098% hits; in the data active means inhibition above about 16%, passing the limit was not always enough
ARNT-TACC3 inh: disruptors of human ARNT/TACC3 interaction; Q9Y6A5; AlphaScreen His-ARNT PAS-B/GST-TACC3 binding, luminescence; TACC3 fragment carries E629A point mutation; inhibition, % at 9.99 µM; 390,000 compounds, 0.66% hits; AID 623870;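 active means mean inhibition of replicates at least 50% and at least half of replicates each reaching 50%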;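 further: 0% = complete ARNT plus TACC3 wells and 100% = ARNT alone without TACC3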
An asterisk follows results filed as active; · = no result given; + = active, no number.

SMILES | C2C12 statin | CFTR F508del cor | PglD inh | ARNT-TACC3 inh
O=C(NCc1ccccc1)C1Cc2c(-c3cccc(F)c3)ccnc2O1 (configuration not stated) | -29.8 | 9.1* | -8.6 | ·
COc1ccccc1NC(=O)N[C@H]1CC[C@@H](CCNS(=O)(=O)c2ccccc2)O[C@@H]1CO | 5.8 | -5.4 | · | ·
CC(C)[C@H](NC(=O)c1ccccc1Cl)C(=O)Nc1nc(-c2ccccn2)cs1 | -11.2 | 2.6 | 15.5 | 57.7*
CSc1nc(NC(C)=O)nc(C)c1Cl | 146.8* | · | -5.4 | 0.8
N#CC(C#N)=c1ccc2c(c1)N1C3=C(CCCC3)CC3CCCCC31N=2 (configuration not stated) | 18.9 | · | 8.7 | 37.9
Cc1cccc(C(=O)Nc2nnc(C3=COCCO3)o2)c1 | · | 2.1 | · | 55.3*
O=C(Nc1ccc2c(c1)OCO2)c1cc(C2CC2)on1 | 1.9 | -0.7 | 1.6 | -0.9
CNC[C@@H]1Oc2c(NS(=O)(=O)c3cccs3)cccc2C(=O)N([C@H](C)CO)C[C@@H]1C | 18.8 | 1.9 | 8.9 | -1.4
CC(=O)N1[C@@H]2Cn3c(ccc(C4=CCCC4)c3=O)[C@H]1[C@@H](C(=O)N[C@H](C)c1ccccc1)[C@@H]2CO | -13.8 | -2.7 | -2.8 | 7.0
Cc1cccc(Cn2c(=O)n(Cc3ccco3)c(=O)c3ccccc32)c1 | 34.8 | · | 3.0 | -7.8
COc1ccc(/C=N/NC(=O)c2ccncc2)cc1[N+](=O)[O-] | · | -0.7 | · | 5.5
COc1ccccc1NC(=S)Nc1cccc2cnccc12 | · | 0.4 | · | 75.8*
COc1ccc(-c2[nH]ncc2/C=N/NC(=O)c2cccc([N+](=O)[O-])c2)cc1OC | -0.9 | 2.0 | · | 8.2
CCN(CC)CCCNc1nc(N)c([N+](=O)[O-])c(NCCO)n1 | · | 0.0 | -0.1 | -1.1
Cc1noc(C)c1NC(=O)Nc1ccc2c(c1)C(=O)N([C@@H](C)CO)C[C@H](C)[C@H](CN(C)C(=O)CCCN(C)C)OCCCC[C@H](C)O2 | -7.1 | 2.3 | 0.8 | -1.5
C[C@H]1CCCCO[C@H](CN(C)C(=O)NC2CCCCC2)[C@@H](C)CN([C@@H](C)CO)C(=O)c2cc(NS(=O)(=O)c3cccs3)ccc2O1 | -1.7 | 2.2 | -2.2 | -5.8
COc1ccc(CN(C)C[C@H]2OCCCC[C@H](C)Oc3ccc(NC(=O)Nc4ccc(C(F)(F)F)cc4)cc3C(=O)N([C@H](C)CO)C[C@H]2C)cc1 | -59.7 | 8.7* | -3.1 | 21.2
C[C@H]1CN([C@@H](C)CO)C(=O)c2cc(-c3ccccc3F)cnc2O[C@@H]1CN(C)C(=O)c1cnccn1 | 1.5 | -1.6 | 0.4 | 0.1
COc1cccc(Sc2ccccc2/C=N/NC(N)=O)c1 | · | 8.8* | · | -4.1
NC(=S)N/N=C/c1cccc(O)c1O | · | -2.8 | · | ·
O=c1c(C=NCCCn2ccnc2)c(-c2ccccc2)[nH]n1-c1nc2ccccc2s1 | · | · | · | 53.7*
C[C@@H]1CN([C@H](C)CO)C(=O)c2c(c3ccccc3n2C)-c2ccccc2CO[C@@H]1CN(C)S(=O)(=O)c1ccc(Cl)cc1 | 48.1 | 2.2 | -0.5 | 10.4
C[C@@H]1CN([C@@H](C)CO)C(=O)c2cc(NC(=O)c3ccncc3)ccc2O[C@@H](C)CCCCO[C@H]1CN(C)Cc1ccc(C(F)(F)F)cc1 | 115.7* | 1.9 | 3.5 | -3.6
COc1ccc(NC(=O)N(C)C[C@@H]2Oc3ccc(NC(=O)C4CCCCC4)cc3CC(=O)N([C@@H](C)CO)C[C@H]2C)cc1 | 0.9 | -3.0 | 15.5 | -3.3
Cc1cc(-c2nc3ncccc3o2)ccc1N | 99.8* | · | -2.2 | -6.2
SMILES | C2C12 statin | CFTR F508del cor | PglD inh | ARNT-TACC3 inh
Cc1noc(C)c1S(=O)(=O)Nc1ccc2c(c1)C(=O)N([C@H](C)CO)C[C@H](C)[C@H](CN(C)CC1CC1)OCCCC[C@H](C)O2 | · | -0.9 | 0.9 | -9.4
CCCCCCCCOc1ccc(C(=O)O)cc1 | -10.9 | 1.8 | 4.0 | ·
Cc1nc(C)c(C(=O)C2=C(O)C(=O)N(CCCn3ccnc3)C2c2ccc(Cl)cc2)s1 (configuration not stated) | 127.9* | · | -10.4 | 9.0
O=C(N/N=C\c1cc(Br)ccc1O)c1ccc(S(=O)(=O)N2CCCCC2)cc1 | · | 16.9* | · | -5.8
CC(=O)c1ccc(-c2ccc(C(=O)Nc3nc(-c4ccccn4)cs3)o2)cc1 | -46.3 | 0.4 | -0.4 | 49.6*
O=C(Cn1cnc([N+](=O)[O-])n1)N/N=C/c1cccc2ccccc12 | · | 0.1 | · | ·
NC1=NN=C(N2N=C(c3ccc(Br)cc3)CC2(O)C(F)(F)F)n2ncnc2C1 (configuration not stated) | · | 2.0 | · | -0.2
Cc1cc(C(=O)COC(=O)CN=C2NS(=O)(=O)c3ccccc32)c(C)n1CCc1ccc(Cl)cc1 | 112.4* | -0.6 | 2.3 | -0.7
O=C(CC1Sc2ccccc2NC1=O)NNc1cccc(Cl)c1Cl (configuration not stated) | · | 8.3* | · | -6.0
COc1ccc(C(=O)c2ccc(N(C)C)cc2)c(OC)c1 | · | 11.2* | -2.0 | 3.0
COc1cc(OC)c(OC)cc1/C=N/NC(=O)c1cc(-c2cccn2C)n[nH]1 | 6.3 | · | -3.6 | 19.8
CC(=O)c1cccc(-c2ccnc3c2CC(C(=O)NCc2ccco2)O3)c1 (configuration not stated) | -63.7 | 12.6* | 0.7 | ·
C[C@@H]1CN([C@H](C)CO)C(=O)c2cc(NS(=O)(=O)c3cccs3)ccc2O[C@@H](C)CCCCO[C@@H]1CN(C)Cc1ccc(C(F)(F)F)cc1 | 91.7* | 5.3 | -2.1 | -2.6
COc1ccc(NC(=O)Nc2ccc3c(c2)C(=O)N([C@H](C)CO)C[C@H](C)[C@@H](CN(C)S(=O)(=O)c2ccc(OC)cc2)OCCCC[C@@H](C)O3)cc1 | · | -1.2 | -3.1 | -7.6
Cc1cc(C)n2nc(SC(C)C(=O)Nc3ccccc3F)nc2n1 (configuration not stated) | 1.4 | 2.8 | -0.9 | +
C[C@H]1CN([C@@H](C)CO)C(=O)c2cccc(NC(=O)NC3CCCCC3)c2O[C@H]1CN(C)Cc1ccc(Cl)c(Cl)c1 | · | 2.1 | 3.4 | -2.7
COc1ccc(-c2csc(C(C)(O)c3ccccc3)n2)cc1OC (configuration not stated) | 112.4* | 3.1 | -1.5 | ·
COc1ccccc1S(=O)(=O)N[C@H]1CC[C@@H](CC(=O)N2CCOCC2)O[C@H]1CO | 8.0 | -0.6 | -1.2 | ·
CO[C@H]1CN(C)C(=O)c2ccc(NC(=O)c3cc(C)on3)cc2OC[C@H](C)N(C(C)=O)C[C@H]1C | -16.2 | -0.8 | 2.8 | -1.8
O=C(O)C1CCC(=O)N(C2CC2)C1c1ccccc1 (configuration not stated) | 106.6* | · | 4.6 | -11.4
CN(C)CCCNc1nc(N)c([N+](=O)[O-])c(NCCO)n1 | 87.3* | 1.9 | 0.2 | 0.0
NC(=O)CSc1nnc(-c2ccccn2)n1N | · | -1.3 | · | 45.0*
Cc1cccc(S(=O)(=O)N[C@@H]2CC[C@H](CCn3cc(-c4ccccn4)nn3)O[C@@H]2CO)c1 | 2.8 | 1.6 | 3.5 | ·
CC1CC1C(=O)Nc1nc(-c2ccccn2)cs1 (configuration not stated) | 12.5 | · | -5.0 | 61.7*
CCn1nc(C(=O)Nc2nc(-c3ccccn3)cs2)c2ccccc2c1=O | -19.6 | 5.4 | 2.8 | 17.1
CC1(C)C(=O)Nc2ccccc2N1C(=O)COC(=O)c1ccc([N+](=O)[O-])o1 | 0.4 | -0.2 | -4.9 | -5.6
Cc1ccccc1-c1ccc([C@@H]2[C@H]3CN(S(C)(=O)=O)CCCCN3[C@H]2CO)cc1 | -1.2 | -1.2 | -3.7 | -6.0
CCC1=Nc2cc(C(=O)NCC3CCCO3)ccc2Sc2ccc(Cl)cc21 (configuration not stated) | · | 14.8* | 10.2 | -9.9
CC(C)NC(=O)NC(=O)COC(=O)c1ccc(S(=O)(=O)Nc2ccccc2)cc1 | 1.6 | 22.8* | · | -6.0

From PubChem
